# WRN inhibitor = inhibitors of human WRN helicase. Q14191. WRN helicase unwinding, fluorescent forked duplex, kinetic. Potency, µM (series often up to 114 µM), for the others: at the highest dose activity change, negative = inhibition, actives largely listed as inhibitors. 360,000 tested, 0.46% active; also: potency is read from the fitted curve at half-maximal effect; nearly all actives have a fitted effect of over 55% in size
#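 Screening of the MLSMR collection measured strand separation of a quenched forked DNA duplex (100 nM) by 20 nM WRN with 2 mM ATP, all final. Compounds were preincubated with enzyme 15 min at room temperature.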
# PI5P4K alpha inh = blocks human PI5P4K alpha kinase activity. P48426. PI5P4Kalpha enzyme, ADP-Glo luminescence, 60 min; hits give low values. max response, %. 330,000 tested, 1.2% active. AID 652105; active = max response of -50% or lower; inconclusive = between -30% and -50%; inactive = -30% or higher; also: value at the top dose of about 77 µM
#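 ADP-Glo luminescence end-point read after a 60 min room-temperature kinase reaction of PI5P4Kalpha plus substrate, initiated with ATP at 5 microM final. Buffer: 0.038 M HEPES pH 7.4, EGTA, 0.1% CHAPS, 5% DMSO.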
# TDP1 inh = TDP1 (human) enzyme inhibition; recombinant TDP1, AlphaScreen DNA substrate cleavage; Potency, µM (titrated, usually from 130 µM), without a hit: top-dose activity change, negative = inhibition, hits mostly inhibitors; 350,000 tested, 0.28% active; AID 485290; also: potency is read from the fitted curve at half-maximal effect; nearly all actives have a fitted effect of over 40% in size
#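 Enzyme-compound mixtures sat 15 min at room temperature, followed by a 5 min reaction with 15 nM final substrate and 10 min with AlphaScreen beads. Recombinant human Tdp1 was used at 1 nM final.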
# PGK inhibitor = inhibitors of T. brucei phosphoglycerate kinase; PGK/GAPDH coupled, Kinase-Glo luminescence, 60 min; Potency, µM (highest dose often 57.5 µM), for inactives: top-dose activity change, negative = inhibition, most hits filed as inhibitors; 380,000 tested, 0.043% active; P07378; AID 602233; also: potency is read from the fitted curve at half-maximal effect; nearly all actives have a fitted effect of over 60% in size
#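 Recombinant glycosomal PGK reaction used 1,3-bisphosphoglycerate generated in-well by GAPDH (100nM final) in 100mM TEA pH 7.6, 5mM MgCl2, 0.01% Tween-20. After 60 minutes at room temperature, ATP was read by Kinase-Glo Plus luminescence end-point.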
# Tb PFK inh = T. brucei PFK enzyme inhibition | T. brucei PFK, ADP-Glo luminescence | Potency, µM (highest dose often 57.5 µM), without a hit: top-dose activity, negative = inhibition, most hits filed as inhibitors | 330,000 tested, 0.17% active | AID 485367;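 also: potency is read from the fitted curve at half-maximal effect; 0% = uninhibited 1x PFK enzyme wells and -100% = no-enzyme wells; nearly all actives have a fitted effect of over 60% in size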
#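 ADP-Glo luminescence quantified ADP after 45 min at room temperature, with 1.25 nM T. brucei PFK, 0.1 mM ATP and 0.5 mM fructose-6-phosphate in pH 8.0 TEA buffer. qHTS titrations up to 57 µM; curves classified by quality.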
# FEN1 inh = blocks human flap endonuclease 1. P39748. Recombinant FEN1 flap cleavage, fluorescence, 15 min. Potency, µM (titrated, usually from 114 µM), for inactives: at the top dose activity change, negative = inhibition, most hits filed as inhibitors. 390,000 tested, 0.35% active. AID 588795; also: potency is read from the fitted curve at half-maximal effect; nearly all actives have a fitted effect of over 65% in size
#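 Concentration–response screening of FEN1 (10 nM): 15 min compound preincubation at room temperature, reaction started with 50 nM substrate and read at 0 and 15 min. Corrected, normalized data were fitted by a four-parameter Hill equation.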
# * marks the source's active call; other numbers are inactive results; i = inactive; u = inconclusive; x = not tested or not shown; ! = a repeat was not active; [ ] = remark or other dose. Sampled rows, rich in hits. Any-hit rate of the full collection: about 1.5%. Unless noted, calls follow the shape of the dose curve; as a rule, active = well fitted curve in the direction sought with a large enough effect; inconclusive = small, poorly fitted or top-dose-only effect, or another doubt; inactive = no such curve, though single readings can be large; an effect the other way counts as inactive or inconclusive. Unless noted, % is scaled to controls: 0 for no effect and ±100 for the full control effect.
SMILES,WRN inhibitor,PI5P4K alpha inh,TDP1 inh,PGK inhibitor,Tb PFK inh,FEN1 inh
CCCCCCCCCCCCCCCCCCCCCCCCCCCCCC,x,x,10%,x,x,x
CC=CCn1c(SCc2ccccc2)nc2c1c(=O)[nH]c(=O)n2C,-9%,-58*,x,x,x,x
O=C1c2ccccc2S(=O)(=O)c2cc(-c3nn[nH]n3)ccc21,-7%,-73*,x,-4%,x,x
CC1CCc2sc(-c3n[nH]c(=S)o3)cc2C1 (centres undefined),-2%,-68*,4%,-2%,2%,-1%
N#CC1=C(N)SC(N)=C(C#N)C1CCc1ccccc1,-30%,-84*,0%,0%,-9%,-6%
COc1ccc(CN2CCN(c3nc4ccccc4s3)CC2)cc1,3%,4,x,1%,-8%,-2%
COC1=CC(=NCl)C=CC1=NCl,u,-62*,x,x,x,x
Nc1nc(N)nc(-c2cc([N+](=O)[O-])ccc2O)n1,-32%,-2,56µM*,-4%,0%,-17%
O=[N+]([O-])c1ccc(C[n+]2cccc3ccc4cccnc4c32)cc1,-8%,-58*,8%,1%,-8%,4%
O=c1c2c([nH]c3ccccc13)C(=C1CCCC1)CC2,50µM*,-52*,u,-9%,u,-7%
COc1ccc(-n2cnc3c(c2=N)C(c2cccc(OC)c2)c2c(ccc4ccccc24)O3)cc1 (centres undefined),x,x,7%,x,x,x
Cc1ccccc1S(=O)(=O)N1CCN(c2nc(-c3cccs3)nc3ccccc23)CC1,x,x,2%,x,x,-9%
NC1CCc2ccc([N+](=O)[O-])cc21 (centres undefined),x,x,x,x,x,-9%
O=C(Cc1ccccc1)Nc1sc2c(c1C(=O)Nc1cccc(Cl)c1)CCCC2,x,x,0%,x,x,x
O=C(O)c1ccc2c(c1)S(=O)(=O)c1cc(N3CCN(c4ncccn4)CC3)ccc1C2=O,-7%,-57*,x,5%,x,x
CC1ON=C(c2ccccn2)N(Cc2ccc3c(c2)OCO3)C1=O (centres undefined),9%[57.1 µM],-1,x,x,x,x
O=C(O)CNS(=O)(=O)c1ccc2c3c(cccc13)C(=O)N2,56µM*,-16,0%,-14%,-22%,u
Cc1c(C(=O)N2CCC(C(=O)Nc3ccc(F)cc3)CC2)sc2nc[nH]c(=O)c12,x,x,8%,-4%,x,-3%
CN1CCN(NC(=S)NC(C)(C)CC(C)(C)C)CC1,9%,-1,5%,-2%,3%,0%
Cc1ccccc1N=Cc1cccc(O)c1O,11µM*,u,8%,-6%,-11%,50µM*
O=C(NC1CC1)c1ccc2nc(-c3ccco3)c(-c3ccco3)nc2c1,x,x,u,x,x,11µM*
CCN1/C(=C/C=C/C=C/c2sc3ccccc3[n+]2CC)Sc2ccccc21,x,x,3%,x,u,32µM*
CCC(/C=C1\Sc2ccc(OC)cc2N1CCO)=C\c1sc2ccc(OC)cc2[n+]1CCO,50µM*,-78*,7%,u,u,35µM*
CCCCCCCCCCCCCC[C@@H](O)[C@@H](O)[C@@H](N)CO,x,x,10%,x,x,x
Cc1cccn2c(=O)c3cc(C#N)c(=NC(=O)c4ccccc4)n(Cc4ccco4)c3nc12,50µM*!,-73*!,x,-3%,x,50µM*!
SMILES,WRN inhibitor,PI5P4K alpha inh,TDP1 inh,PGK inhibitor,Tb PFK inh,FEN1 inh
COc1ccc(CCNC(=O)Cn2cc(S(=O)(=O)Cc3cccc(Cl)c3)c3ccccc32)cc1OC,x,x,2%,i,x,13%
O=C1CCCC2=C1C1(CCC1)N=C(Nc1nc3ccccc3o1)N2,x,x,1%,x,x,x
Cc1nc(C(=O)N(C)C)nn1-c1ccc(Cl)cc1Cl,2%,2,-1%,-1%,-2%,-5%
CCOC(=O)C1Cc2cc3c(cc2C1=O)CC(C(=O)OCC)C3=O (centres undefined),x,x,9%,x,2%,x
C=CC[C@@H](CC(=O)N[C@@H](CO)Cc1ccccc1)C(=O)N[C@@H](COC(=O)[C@H](CC=C)CC(=O)OC(C)(C)C)Cc1c[nH]c2ccccc12,-5%,12,2%,1%,3%,-6%
COc1cc(N=c2ssnc2Cl)cc(OC)c1OC,56µM*,-69*,6%,4%,u,-6%
C1CCC(NC2=NCCC2)CC1,-4%,x,2%,5%,0%,-5%
COc1cc(/C=C2/SC(=O)NC2=O)ccc1OCc1ccccc1,-11%,5,x,1%,1%,9%
CC[n+]1c(/C=C/N(C)c2ccccc2)n(-c2ccccc2)c2ccc(-c3nc4ccccc4s3)cc21,u,u,9%,9%,17%,40µM*
COC(=O)C1CCN(c2cc(Cl)nc(N)n2)CC1,-3%,-22,0%,-3%,-1%,-3%
O=c1[nH]nc(-c2ccc(OCc3ccc(Cl)cc3Cl)cc2)o1,-4%[57.1 µM],-2,x,1%,1%,-12%
O=C(Cc1ccc(Cl)cc1)SCc1ccccc1,5%,1,32µM*,i,-3%,6%
O=C(CCN1CCN(c2ccccc2)CC1)N/N=C/c1ccc(O)c(O)c1O,40µM*,-69*,0%,-22%,-28%,28µM*
N#CC1=C(N)SC(N)=C(C#N)C1c1ccc([N+](=O)[O-])cc1,-33%,-84*,8%,i,-6%,2%
CCc1ccc(C(=O)CSc2n[nH]c(C)n2)cc1,0%,-57*,10%,4%,0%,-4%
O=C(COC(=O)C1CCN(S(=O)(=O)c2cc([N+](=O)[O-])ccc2Cl)CC1)Nc1ncc(Cl)cc1Cl,u,-50*,4%,u,-3%,-18%
CC(C)=CCC/C(C)=C/CO/N=C1/C[C@@H](O)[C@@H](O)[C@@H]2[C@H]3C(=O)N(c4ccc(F)cc4F)C(=O)[C@@H]3CC[C@@H]12,x,x,6%[21 µM],x,x,x
C1=Cc2ccccc2/C1=C(\Cc1ccncc1)Oc1ccncc1,x,x,x,x,x,-4%
O=[N+]([O-])c1ccc(/C=N/N=C/c2ccc([N+](=O)[O-])o2)o1,-17%,-14,x,-8%,-2%,-20%
O=C(Nc1cccc([N+](=O)[O-])c1)c1ccc2nc(N3C(=O)CCC3=O)sc2c1,45µM*,u,4%,5%,-6%,-19%

# High-throughput results: PubChem, National Center for Advancing Translational Sciences (NCATS)
